The campaign covered roughly 370,000 compounds. About 4,800 (1.3%) were called active. Many of the other results were omitted from the sample, so actives are more common in it than they were. Values without a mark were called inactive.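 How the source made its calls: active means inhibition above about 21% made by adding two undisclosed values (limit read from the data); inactive means the rest.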
biological target: Protein arginine N-methyltransferase 1 (Homo sapiens) (UniProt Q99873); test: PRMT1 methyltransferase inhibitors, primary screen, biochemical, fluorescence polarization (AID 652257); details: recombinant PRMT1, activity-based probe fluorescence polarization; at 2.79 µM; active compounds read high
Sequence (Q99873 whole entry, looked up): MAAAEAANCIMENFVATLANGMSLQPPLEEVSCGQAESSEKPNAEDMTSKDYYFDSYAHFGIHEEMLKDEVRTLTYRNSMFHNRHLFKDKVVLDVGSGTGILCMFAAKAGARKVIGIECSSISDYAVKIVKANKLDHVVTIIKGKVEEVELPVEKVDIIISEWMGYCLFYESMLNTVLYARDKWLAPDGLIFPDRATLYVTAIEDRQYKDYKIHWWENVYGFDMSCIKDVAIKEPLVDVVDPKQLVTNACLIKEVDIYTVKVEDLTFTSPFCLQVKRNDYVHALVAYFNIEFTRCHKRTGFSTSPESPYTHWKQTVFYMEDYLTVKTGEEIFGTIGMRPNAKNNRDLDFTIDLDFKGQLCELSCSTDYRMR

Row | Structure (SMILES) | inhibition
1 | COc1ccc(N2CCN(CCNS(=O)(=O)c3ccc([N+](=O)[O-])cc3)CC2)cc1 | -4.73%
2 | CC1CCN(C(=O)C2CCN(S(=O)(=O)N3CCC4(CC3)OCCO4)CC2)CC1 | -2.98%
3 | CCCCNC(=O)C[C@H]1C(=O)N(Cc2ccc(OC)cc2)C2=CCCC[C@@]21C(=O)OCC | 2.73%
4 | CC(=O)Nc1nc2ncccn2c1-c1ccc(C(F)(F)F)cc1 | 5.51%
5 | COc1cccc2c1OCC(CN1CCN(C3CCCCC3)C(CCO)C1)=C2 (stereo unspecified) | -3.92%
6 | O=C(c1cc(-c2ccco2)nc2ccccc12)N(Cc1nnc(-c2ccc(Cl)cc2)o1)C1CC1 | 22.5% (active)
7 | CCOC(=O)[C@]12CCCC3=C1N(CCC3)C(=O)[C@@H](CC(=O)NCc1cccs1)C2 | 1.5%
8 | CN(C)S(=O)(=O)c1cccc(-c2nn(-c3ccccc3)cc2/C=C2\SC(=S)N(CC(=O)O)C2=O)c1 | 28.2% (active)
9 | Fc1ccc(COc2ccc(-c3nnco3)cc2)cc1 | 2.4%
10 | CC(C)C(C#CC1CC1)N(Cc1ccc2c(c1)OCO2)C(N)=NC(=O)/C=C/c1cccc(C(F)(F)F)c1 (stereo unspecified) | 1.58%
11 | CCOC(=O)C(Sc1ncc(C#N)c(N)n1)C(C)C (stereo unspecified) | 33.5% (active)
12 | COc1ccc(C2CC=C(C(=O)O)C(c3ccccc3F)N2S(=O)(=O)c2ccc(C)cc2)cc1OC (stereo unspecified) | -1.02%
13 | CSCCNC(=O)c1ccc2nc(Cc3ccccc3F)oc2c1 | 3.93%
14 | COc1ccc(C(=O)OCCN2CCN(C3CN(Cc4cn(Cc5ccccc5F)nn4)S(=O)(=O)C3)CC2)cc1OC (stereo unspecified) | -2.53%
15 | CC(=O)NC(CC(=O)O)c1ccc(F)cc1 (stereo unspecified) | 0.13%
16 | NS(=O)(=O)c1ccc(NC(=O)COC(=O)c2c3c(nc4ccccc24)/C(=C\c2ccc4c(c2)OCO4)CCC3)cc1 | 139% (active)
17 | S=c1ccc2ccccc2[nH]1 | 41.1% (active)
18 | Cc1c[nH]c2cccc(-c3ccc(Cl)cc3)c12 | -0.29%
19 | O=C(CSc1ncn[nH]1)Nc1ccnc2ccccc12 | 0.32%
20 | Nc1ccc2nc3c(=O)[nH]c(=S)[nH]c3nc2c1 | 129% (active)
21 | CCOC(=O)c1ccccc1NC(=O)CSc1nc2c(sc(=S)n2CC)c(=O)[nH]1 | 19%
22 | COc1ccc(C(=O)OCCN(C)C2CN(Cc3cn(Cc4cccc(C)c4)nn3)S(=O)(=O)C2)cc1OC (stereo unspecified) | -3.17%

Row | Structure (SMILES) | inhibition
23 | C=CCN1C(=O)c2ccc(C(=O)N3CCC(C(=O)OCC)CC3)cc2C1=O | -1.32%
24 | COc1ccc2c(C(C)c3ccc(N)cc3)cn(C)c2c1 (stereo unspecified) | -4.35%
25 | CN(C)[C@@H]1C(=O)C(C(N)=O)=C(O)[C@@]2(O)C(=O)C3=C(O)c4c(O)ccc(Cl)c4[C@@H](O)[C@H]3C[C@@H]12 | 32% (active)
26 | O=c1/c(=C/c2ccc(CNS(=O)(=O)c3ccccc3)o2)sc2n1CCN=2 | 42.5% (active)
27 | Cc1ccc(S(=O)(=O)N2CCN(C)CC2)cc1C(=O)NC1CCCCC1 | 3.5%
28 | O=C(CNC(=O)c1ccccc1)OC(C(=O)Nc1cc([N+](=O)[O-])ccc1F)c1ccccc1 (stereo unspecified) | -5.95%
29 | Cc1ccc(-c2ccc(/C=C(\C#N)C(N)=S)o2)c([N+](=O)[O-])c1 | 34.7% (active)
30 | CCCOc1ccc(Oc2c(Cl)cnn(Cc3cccc4ccccc34)c2=O)cc1 | 1.97%
31 | O=C(Nc1cccc(Cl)c1)OC1CC2CC1[C@H]1CCCCN1[C@H]2Cc1ccccc1 (stereo partly specified) | 1.47%
32 | O=C1CCN(CCCc2ccccc2)CCN1CCO | -6.27%
33 | O=C(Cc1ccccc1)NCC1OCCc2ccccc21 (stereo unspecified) | 0%
34 | Cc1cc(C)cc(C(=O)NC2C(=O)N3C(C(=O)O)=C(CSc4nnc(C)s4)CSC23)c1 (stereo unspecified) | 39.9% (active)
35 | COc1ccc(CNC(=O)CCC(=O)Nc2nnc(C(C)C)s2)cc1 | 6.7%
36 | Cc1ccccc1NC(=O)C1CCN(c2ncccn2)CC1 | 8.54%
37 | COc1nc(NCc2ccc(Cl)cc2)nc(OC)n1 | -0.93%
38 | COC(=O)[C@H](C(C)C)N(CCc1cn(Cc2ccccc2)nn1)S(=O)(=O)c1ccc(F)cc1Br | 0.27%
39 | O=C(CSc1ccc(/C=N/NC(=O)c2cccc(F)c2)o1)Nc1ccccc1 | 2.86%
40 | COc1ccc(N=Nc2c(-c3ccc(OC)cc3)[nH]oc2=O)cc1 | -0.55%
41 | O=C(NC1CCCCC1)C(c1cc2ccccc2o1)n1c(=O)c(-c2ccco2)nc2ccccc21 (stereo unspecified) | 10.9%
42 | COc1ccc(OC)c(C(O)c2nc3ccccc3n2C)c1 (stereo unspecified) | 5.63%
43 | O=C(COC(=O)COc1cc(Cl)c(Cl)cc1Cl)NC1CC1 | 0.44%
44 | CC1(C(=O)NCc2ccc3c(c2)OCO3)CCN1C(=O)Cc1cccs1 (stereo unspecified) | 0.09%

Row | Structure (SMILES) | inhibition
45 | COC(=O)c1ccccc1-n1cc(COC(=O)NCCc2ccccc2)nn1 | -0.03%
46 | COc1ccc(C(=O)C(C)OC(=O)c2cccc(S(=O)(=O)Nc3c(C)n(C)n(-c4ccccc4)c3=O)c2)cc1 (stereo unspecified) | -2.91%
47 | Cc1cc(C(=O)NN=C/C=C/c2ccco2)n[nH]1 | 39.4% (active)
48 | COc1ccccc1NC(=O)c1cc(Cl)nnc1Cl | 0.83%
49 | CCS(=O)(=O)Nc1cc(C(=O)OC)ccc1C(=O)OC | 4.51%
50 | N[C@@H](Cc1ccccc1)C(=O)N1CCC[C@@H]1C(=O)N1CCC2CCN(S(=O)(=O)c3ccccc3)CC21 (stereo partly specified) | 3.14%
51 | NS(=O)(=O)c1ccc(NC(=S)NC(=O)c2cccnc2)cc1 | 0.33%
52 | Cc1ccccc1NC(=O)COC(=O)c1ccc(Sc2ncn[nH]2)c([N+](=O)[O-])c1 | -0.43%
53 | O=C(O)C#Cc1cccc2ccccc12 | -1.9%
54 | Cc1c(NS(=O)(=O)c2cc(C(=O)NCCc3ccc(F)cc3)cc(Cl)c2Cl)c(=O)n(-c2ccccc2)n1C | -3.45%
55 | CN(C(=O)c1cccc(NC(=O)Cc2cccc([N+](=O)[O-])c2)c1)C1CCCCC1 | -0.61%
56 | Cc1nc2ccc(S(=O)(=O)NCC(=O)NCCN3CCCCC3C)cc2s1 (stereo unspecified) | -0.17%
57 | CN(CCc1ccccc1)C(=O)Cn1nc(-c2ccccc2)ccc1=O | -1.41%
58 | O=C(COc1cc(Cl)c(Cl)cc1Cl)NCCc1ccccn1 | -6.02%
59 | COC(=O)[C@]12C[C@H](CC(=O)N3CCN(C(=O)C4CC4)CC3)C(=O)N(CCC3=CCCCC3)C1=C[C@H](C(C)C)O[C@@H]2C1CC1 | 1.61%
60 | CCOC(=O)[C@]12CCCC3=C1N(CCC3)C(=O)[C@@H](CC(=O)NCC13CC4CC(CC(C4)C1)C3)C2 | -3.58%
61 | Cc1ccc(-n2c(SCC(=O)Nc3ccc(S(=O)(=O)Nc4nccs4)cc3)nnc2-c2ccccn2)cc1 | -1.31%
62 | N#CC1=C(N)Oc2[nH]c(=S)[nH]c(=O)c2C12C(=O)Nc1ccccc12 (stereo unspecified) | 37.2% (active)
63 | COc1ccc(OCC(=O)Nc2nnc(-c3ccco3)s2)cc1 | 22.1% (active)
64 | Cc1cc(C(=O)OCC(=O)N2C(C)CCCC2C)c2ccccc2n1 (stereo unspecified) | 7.6%
65 | O=C(CN(c1cc(C(F)(F)F)ccc1Cl)S(=O)(=O)c1ccccc1)NCc1cccnc1 | 0.93%
66 | O=C(CSc1nc2ccccc2nc1N1CCCCC1)N1CCN(S(=O)(=O)c2cccc([N+](=O)[O-])c2)CC1 | 0.86%

Row | Structure (SMILES) | inhibition
67 | COc1ccc(C2Nc3ccccc3C(=O)N2Cc2cccs2)cc1COc1c(C)cccc1C (stereo unspecified) | -1.12%
68 | CCN(CC)C(=O)C(C)N1c2cccc3cccc(c23)S1(=O)=O (stereo unspecified) | -0.89%
69 | COc1c(Br)cc2c(C)c(C(=O)N3CCOCC3)oc2c1Br | -2.82%
70 | FC(F)(F)c1cccc(Cn2ccc3ccc(-c4ccc5ccn(Cc6ccccc6)c5c4)cc32)c1 | -0.46%
71 | COc1ccnc(NC(=S)N2CCN(c3ncc(C(F)(F)F)cc3Cl)CC2)c1 | 35.6% (active)
72 | COc1ccccc1S(=O)(=O)c1c(C)cc(C)[nH]c1=O | -5.06%
73 | CC(=O)NCCc1ccc(S(=O)(=O)N(C)C2CCS(=O)(=O)C2)cc1 (stereo unspecified) | -0.5%
74 | C/C(=N/Nc1nc(-c2ccccc2)c(CC(=O)O)s1)c1ccccc1 | 23.7% (active)
75 | COc1ccc(C(=O)Nc2ccc(-n3nncc3C(C)(C)C)cc2)cc1 | 1.48%
76 | Clc1ccc(-n2c(COc3ccccc3)nnc2SCc2nc3ccccc3[nH]2)cc1 | 4.16%
77 | Cc1cccc(NC(=O)CSC(N)=O)c1C | 35.8% (active)
78 | COC(=O)[C@]1(C#N)CC(=O)N(CC2CCCCC2)[C@@H]1c1ccccc1 | -3.09%
79 | N/C(=N\OC(=O)CCc1ccccc1)c1cccnc1 | 0.81%
80 | O=C1c2ccccc2C(=O)N1CCC(c1ccccc1)c1ccco1 (stereo unspecified) | 8.33%
81 | O=[N+]([O-])/C=C/c1ccc2c(ccn2Cc2ccccc2)c1 | 24.4% (active)
82 | COc1ccc(/C=N/n2c(C)cc(C)cc2=O)cc1 | -4.04%
83 | Cc1c(NC(=S)NCc2ccc(F)cc2)cccc1[N+](=O)[O-] | 4.29%
84 | O=C(NCc1ccccc1)[C@@H]1CCCN1C(=O)[C@H]1CCCN1C(=O)c1cccc(Cl)c1 | -3.52%
85 | Cc1nc(NC(=O)C(C)(C)C)sc1[N+](=O)[O-] | -3.06%
86 | Cc1cccc(NC(=O)COC(=O)CCc2ccccc2)c1C | -1.61%

Source: PubChem BioAssay AID652257 (The Scripps Research Institute Molecular Screening Center, 2013)
